# aSyn UTR act = Activators via SNCA 5'UTR binding, MLPCN | alpha-synuclein 5'UTR reporter, activators screen | hit rate 7.1% among 300,000 | AID 1814, 2009 | activity score, % (tested at 7.5 µM), hits read low; in the data active means activity score below about -60%
# Numbers stand for hits; – = inactive. The list is a sample of the results.
SMILES,aSyn UTR act
Nc1ccc(-n2cnc3cc([N+](=O)[O-])ccc32)cc1,-66.1
Nc1n[nH]c2ccccc12,-61.6
CCn1nnnc1SCC(=O)c1ccc(C)cc1,-66
COc1ccc(C(=O)O/N=C(/c2ccccc2)c2ccncc2)cc1,-72
COc1ccc2nc(Nc3nc(CSc4nc5ccccc5[nH]4)cc(=O)[nH]3)nc(C)c2c1,–
COc1ccc2oc(=O)c(-c3nnc(N)s3)cc2c1,-97.0
C#Cc1ccc([C@@H]2C=C(C(=O)N3CCN(Cc4ccccc4)CC3)O[C@H](OCCCCO)C2)cc1,–
CCN(CC)CCn1c2ccccc2c2nc3ccccc3nc21,-213
COc1ccccc1/C=C1\SC(=O)N(CCC(=O)NNC(=O)c2ccccc2Cl)C1=O,-74
CC/C(C)=N\Nc1nc(-c2cc3cc(OC)ccc3oc2=O)cs1,-118.9
COc1cccc(CN(C)C(=O)CCc2nnc(-c3ccsc3)o2)c1,-79.7
O=C(NCc1ccccc1)c1noc2c1CCCCC2,-133
CN1CCN(c2ccc(NC(=O)Cc3ccccc3)cc2)CC1,-68.3
O=C(Nc1ccc(Cl)c(Cl)c1)N1CCCCCC1,-140.2
CCCC1CCc2c(sc(NC(=O)c3cccs3)c2C(N)=O)C1 (centres undefined),-99
CCC1=Nc2cc(C(=O)NCCCOC)ccc2Sc2ccccc21,–
Fc1ccc(/C=N/Nc2nc3ccccc3[nH]2)cc1F,-159
Cc1ccc(/C(N)=N/OC(=O)/C=C/c2ccccc2)cc1,-63
C=CCc1cccc(CNc2cnc3ccccc3c2)c1O,-94
CC(C)c1ccc(NC(=O)COc2ccc(F)cc2C(=O)c2cnn(-c3ccccc3)c2)cc1,-114.7
Fc1ccc(-n2ncc3c(SCc4cccnc4)ncnc32)cc1,-138
Cc1cccc(-n2ncc3c(NCc4ccccn4)ncnc32)c1,-113
CCCc1ccc(OC(=O)c2ccc(O)cc2Cl)cc1,-63
N/C(=N\OC(=O)c1ccc([N+](=O)[O-])cc1)c1cccnc1,-92
Cc1nc2ccc(NC(=O)COc3ccccc3F)cc2s1,-133
SMILES,aSyn UTR act
COC(=O)c1sc(NC(=O)c2ccc(C)o2)nc1C,-203
CCc1ccc(C(O)(CC(C)C)C(CN2CCOCC2)c2ccccc2)cc1 (centres undefined),–
Cc1ccc(C2=NN3C(C2)c2ccccc2OC32C(=O)Nc3ccccc32)cc1 (centres undefined),-147.6
CCOc1ccc(NC(=O)c2cc3ccccc3cc2OC)cc1,-133
O=[N+]([O-])c1cccc(N/N=C/c2cccc3ccccc23)c1,-91.2
O=C(Nc1ccc(Br)cn1)c1ccc(Cl)s1,-167
O=c1c2ccccc2nnn1COc1cccc(Cl)c1,-107
O=C(NCCCC1CCCC1)C1CCC(=O)N(Cc2cccc(F)c2)C1 (centres undefined),-161.5
Cc1cc(Cl)ccc1NC(=S)Nc1ccccn1,-91
CC1CC(C)CN(S(=O)(=O)c2ccc(C(=O)Nc3nnc(-c4cccs4)o3)cc2)C1 (centres undefined),–
O=C(COC(=O)c1ccccc1Br)NCCC1=CCCCC1,-64
O=C(NNC(=O)c1ccccc1O)c1cccc(Br)c1,-133
CCN1CCN(Cc2ccc(NC(=O)c3ccc(C)c(/C=C/c4cnc(Nc5cc(N6CCNCC6)nc(C)n5)cn4)c3)cc2C(F)(F)F)CC1,–
COc1ccc(CC(=O)Nc2cccc(-c3nnc(-c4cccc(C)c4)o3)c2)cc1OC,-187.4
C/C(=N\NC(=O)c1ccc([N+](=O)[O-])cc1Cl)c1ccccc1,-148.5
CSc1cccc(NC(=O)c2[nH]c(C)c(C(C)=O)c2C)c1,-139
N#Cc1ccccc1CSc1ccc(-c2nc3ccccc3[nH]2)cn1,-120
COC(=O)/C(=C\C(=O)c1ccccc1)Nc1ccc(OC)cc1,-93
Cc1ccccc1OCC(=O)O/N=C(\N)c1ccncc1,-102.7
O=C(Cn1c2ccccc2c(=O)c2ccccc21)N/N=C/c1ccc(N2CCCC2)c([N+](=O)[O-])c1,–
Brc1ccccc1C1CC(c2ccccc2)=Nc2ccccc2N1 (centres undefined),-203
O=C(NCCCCCCOC1=NS(=O)(=O)c2ccccc21)C(=O)Nc1ccccc1,-93
O=C(CNC(=O)c1ccccc1F)N/N=C/c1cccs1,-94
CC(=O)c1c(C)[nH]c(C(=O)Nc2cccc(C(F)(F)F)c2)c1C,-100
CCC(C)c1ccc(NC(=O)c2cccnc2)cc1 (centres undefined),-269
SMILES,aSyn UTR act
O=c1c2c(nc3cc(-c4ccc(F)cc4)[nH]n13)CCC2,-87
O=C(CCn1nnc2ccccc21)N1CCN(c2ccccc2)CC1,-119
CC(C)(C)NC(=O)COc1ccc(-c2ccccc2)cc1,-110.5
Cc1cc(CNC(=O)c2ccc3nc(Cc4ccccc4F)oc3c2)nn1C,-135
O=C(CSc1nnc(-c2cccnc2)o1)Nc1ccc(Cl)cc1,-62
COc1ccccc1NC(=S)NNC(=O)c1ccc(Cl)cc1Cl,-137
Nc1c(-c2cccc(Cl)c2)cnn1-c1ccccc1,-121.9
CC(C)COC(=O)Nc1nnc(Cc2ccccc2)s1,-97
CCOc1cccc2cc(-c3nnc(NCc4ccco4)s3)c(=O)oc12,-170.5
Nn1c(SCC(=O)Nc2ccc(F)cc2F)nnc1C1CCCCC1,-64
COc1ccc(-c2nnc(N(C)C(=O)C3CCCO3)s2)cc1 (centres undefined),-87
O=C(NC1CCCCC1)Sc1ccc(Cl)cc1,-71.7
CC1(C)CC(=O)c2c(nc(SCC(=O)Nc3nsc(-c4ccccc4)n3)c(C#N)c2-c2ccccc2)C1,–
O=C(CSCc1ccccc1)Nc1ccc(Cl)cn1,-134.1
O=C(CNS(=O)(=O)c1ccccc1)OCC(=O)c1ccc(OC(=O)c2ccccc2)cc1,-66.7
CC(=O)c1ccc(N2CCN(c3ncccn3)CC2)cc1,-125
Cc1nc(NC(=O)c2ccccc2)sc1-c1csc(Nc2ccc(C(=O)O)cc2)n1,-73.3
O=C(Nc1ccc(Cl)cc1)OCc1cncs1,-119
CN(C)C(=S)Nc1ccc(N2CCOCC2)cc1,-68
CC(C)(C)c1ccc(C(=O)Nc2ccccc2Cl)cc1,-88
O=C(CSc1ccccn1)Nc1ccc2c(c1)C(=O)c1ccccc1C2=O,-68.2
CC(C)(C)C(=O)Nc1ccc(C(=O)Nc2cccnc2)cc1,-120
CSc1nc(N)nc(SCC(=O)c2ccc(C)cc2)c1C#N,-113
O=C(Cn1ncc(Cl)c(Cl)c1=O)N1CCc2ccccc21,–
O=C(NC(=S)Nc1ccc2c(c1)C(=O)c1ccccc1C2=O)c1ccc(F)cc1,-141
SMILES,aSyn UTR act
N/C(=N\OC(=O)CCc1ccccc1)c1ccccc1Cl,-70
CCOc1ccccc1C(=O)Nc1ccsc1C(=O)OC,–
CCc1cc(C(=O)NNC(=S)Nc2cccc(C)c2)cs1,-129.8
CCOc1ccc(NC(=O)c2csc3c2CCCC3)cc1,-203.8
C=C(C)C1CC=C(C)/C(=N/NC(=O)c2ccoc2C)C1 (centres undefined),-150
Clc1ccc(-n2ncc3c(NCCCn4ccnc4)ncnc32)cc1,-111
C/C(=N\NC(=O)c1nnn(-c2nonc2N)c1C)c1ccc(OCc2ccccc2)cc1,-67
O=C1OC(c2ccccc2)=N/C1=C\N1CCCCC1,-151.6
CC(C)COc1ccc(C(=O)Nc2ccccc2[N+](=O)[O-])cc1,-212
CCOC(=O)c1sc(NC(=O)c2ccc(OC)cc2)nc1C,-109
CCc1ccc(N2Cc3ccccc3C2)cc1,-150.6
CN(C)S(=O)(=O)c1ccc2nc(NC(=O)c3cccs3)sc2c1,-108
Oc1cccc2ccc(Nc3ccccn3)nc12,–

# Compound activity from PubChem.
